The panel holds about 79,000 compounds, 15% with a hit somewhere; the sample as a whole holds those more often. The source made the active and inactive calls. Rule as the data show it: active = growth inhibition above about 70%; inactive = the rest. Where a SMILES comes first, the peptide text is derived from it. The star is where a group is joined. Myristoyl = CCCCCCCCCCCCCC(=O)*
Assay: NCI Yeast Anticancer Drug Screen. Data for the cln2 rad14 strain (AID 165);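 also: 0% = growth equal to vehicle treated cultures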
Conditions: S. cerevisiae cln2 rad14 strain, at 50.0 µM, active compounds read high
Procedure, shortened: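 Growth of compound-exposed yeast (cln2 rad14 genotype) measured and expressed as inhibition relative to vehicle.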
With `COc1ccc(-c2cc(O)cc(C)c2N)c(OC)c1OC` the growth inhibition was 7.9% (inactive).
With `CCCOc1ncnc2nc[nH]c12` the growth inhibition was -6.4% (inactive).
For `CCCCCCCCCCCCCC(=O)NCC(=O)NC(CO)C(=O)NC(CO)C(=O)NC(CCCCN)C(=O)NC(CO)C(=O)NC(CCCCN)C(=O)N1CCCC1C(=O)NC(CCCCN)C(=O)NC(CC(=O)O)C(N)=O` (centres undefined) (Myristoyl-GSSKSKPKD-NH2; configuration not given here), the growth inhibition was 6.1% (inactive).
For `CS(=O)(=O)Nc1ccc(C(=O)CCN2CCCCCC2)cc1`, the growth inhibition was -6.6% (inactive).
With `CC(C)(C)[C@@H]1NC(=O)CN1C(=O)OCc1ccccc1` the growth inhibition was -17.1% (inactive).
In the case of `CC(C)(C)c1ccc(C(O)(c2ccc(C(C)(C)C)cc2)c2ccc(C(C)(C)C)cc2)cc1`, the growth inhibition is reported as 8.25% (inactive).
In the case of `Clc1cccc(-c2nc3cccc4c3n2Cc2ncccc2-4)c1`, the growth inhibition is reported as -9.4% (inactive).
With `CC(=N\N=C(N)N)/C(N=Nc1ccc(S(N)(=O)=O)cc1)=N\N=C(N)N` the growth inhibition was -45.6% (inactive).
In the case of `O=C(O)c1ccccn1`, the growth inhibition is reported as -6.1% (inactive).
With `O=C1C=C(Nc2ccc(Cl)cc2Cl)c2ccccc2C1=O` the growth inhibition was 29% (inactive).
In the case of `CC(O)/C=C/C(CCC(C)CO)C(C)C` (centres undefined), the growth inhibition is reported as -10.2% (inactive).
In the case of `Cc1ccc(S(=O)(=O)OCC2CC=CCC2COC(=O)c2ccc([N+](=O)[O-])cc2)cc1` (centres undefined), the growth inhibition is reported as 15.1% (inactive).
With `C1=CC(c2ccccc2)=C(c2ccccc2)C(c2ccccc2)C(c2ccccc2)=C1` (centres undefined) the growth inhibition was 26.9% (inactive).
In the case of `COc1ccc(-c2cc(N)c3c(c2O)C(=O)c2c(N)ccc(O)c2C3=O)cc1`, the growth inhibition is reported as -23.6% (inactive).

Source: PubChem BioAssay (NCI)
